This note sets out measurements from the supplement of paper PMC11732987, “Enantioselective OTUD7B fragment discovery through chemoproteomics screening and high-throughput optimisation” (Communications Chemistry, 2025).

A number with no mark means an inactive call.

What all share (assay): log2 ratio of Biotin-Ahx-Ub-VS probe labelling (fragment/DMSO); higher = less target engagement (more negative = stronger competition), active = hit call of the paper (q ≤ 0.05, log2 ratio ≤ -1)
Conditions in all cases: compound concentration: 200 uM; treatment time: 3 h

In one assay the target is T1, OTUD6B (UniProt Q8N6M0).
T1 sequence (whole entry): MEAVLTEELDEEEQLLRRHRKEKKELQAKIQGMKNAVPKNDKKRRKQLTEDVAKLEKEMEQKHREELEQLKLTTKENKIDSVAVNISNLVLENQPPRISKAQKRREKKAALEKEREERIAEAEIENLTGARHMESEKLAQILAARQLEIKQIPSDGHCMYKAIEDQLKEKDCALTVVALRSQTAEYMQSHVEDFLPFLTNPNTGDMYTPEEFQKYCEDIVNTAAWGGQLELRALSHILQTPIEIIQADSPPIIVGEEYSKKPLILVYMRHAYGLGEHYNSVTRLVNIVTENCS
An outline of the steps:
(§1)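 Labelled DUBs were enriched with NeutrAvidin, digested with LysC and trypsin, and run by diaPASEF LC-MS/MS. The labelling used Biotin-Ahx-Ub-VS at 0.5 µM final for 1 h on HEK293T lysate (495 µg per sample) previously treated in triplicate with fragment at 200 µM or vehicle for 3 h. Values are average log2 fragment/vehicle ratios by unpaired t-test on global-median-normalised Spectronaut quantities of proteins with ≥2 unique peptides.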

The next assay deals with T2, OTUD7B (UniProt Q6GQQ9).
T2 sequence (whole entry): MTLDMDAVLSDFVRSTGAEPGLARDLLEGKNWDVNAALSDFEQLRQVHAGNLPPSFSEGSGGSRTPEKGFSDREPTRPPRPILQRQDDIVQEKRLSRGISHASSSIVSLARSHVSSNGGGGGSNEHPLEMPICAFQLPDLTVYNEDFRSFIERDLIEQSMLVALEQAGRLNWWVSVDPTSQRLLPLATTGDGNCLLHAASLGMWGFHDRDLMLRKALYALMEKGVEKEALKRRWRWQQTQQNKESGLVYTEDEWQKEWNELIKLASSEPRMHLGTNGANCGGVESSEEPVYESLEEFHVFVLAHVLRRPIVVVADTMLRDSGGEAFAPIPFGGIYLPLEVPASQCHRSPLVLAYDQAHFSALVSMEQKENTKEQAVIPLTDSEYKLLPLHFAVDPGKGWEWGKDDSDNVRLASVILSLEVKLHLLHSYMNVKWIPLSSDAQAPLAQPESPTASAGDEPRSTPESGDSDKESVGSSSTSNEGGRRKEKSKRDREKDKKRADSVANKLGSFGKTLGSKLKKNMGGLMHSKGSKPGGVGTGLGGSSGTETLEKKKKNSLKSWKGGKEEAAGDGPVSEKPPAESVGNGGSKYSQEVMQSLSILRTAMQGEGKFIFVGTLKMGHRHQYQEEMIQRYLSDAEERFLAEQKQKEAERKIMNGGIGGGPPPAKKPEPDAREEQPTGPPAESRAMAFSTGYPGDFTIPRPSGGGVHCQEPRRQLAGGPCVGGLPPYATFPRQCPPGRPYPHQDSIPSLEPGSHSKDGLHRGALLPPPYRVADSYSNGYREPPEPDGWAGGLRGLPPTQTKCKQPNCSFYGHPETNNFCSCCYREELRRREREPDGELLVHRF
An outline of the steps: as §1

The target in another assay is PRPF8 (UniProt Q6P2Q9). An outline of the steps:
as §1

A further assay deals with T3, PSMD7 (UniProt P51665).
T3 sequence (whole entry): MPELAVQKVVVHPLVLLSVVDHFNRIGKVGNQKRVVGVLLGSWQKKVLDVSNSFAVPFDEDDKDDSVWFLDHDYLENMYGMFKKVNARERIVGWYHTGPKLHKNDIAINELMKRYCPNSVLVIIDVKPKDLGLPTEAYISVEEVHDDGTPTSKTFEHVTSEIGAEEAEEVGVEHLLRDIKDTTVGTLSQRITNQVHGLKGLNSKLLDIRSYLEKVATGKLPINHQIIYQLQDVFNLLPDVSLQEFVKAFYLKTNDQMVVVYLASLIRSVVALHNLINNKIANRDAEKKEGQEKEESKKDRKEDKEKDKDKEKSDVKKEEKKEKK
An outline of the steps: as §1

In a further assay the target is UCHL1 (UniProt P09936). Put shortly:
as §1

For the next assay, the target named is T4, UCHL3 (UniProt P15374).
T4 sequence (whole entry): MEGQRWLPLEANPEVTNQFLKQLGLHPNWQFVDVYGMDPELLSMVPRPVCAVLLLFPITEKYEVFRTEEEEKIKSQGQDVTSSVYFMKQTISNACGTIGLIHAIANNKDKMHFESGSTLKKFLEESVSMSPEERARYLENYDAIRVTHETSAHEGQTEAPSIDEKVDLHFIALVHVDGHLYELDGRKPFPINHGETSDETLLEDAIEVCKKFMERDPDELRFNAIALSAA
An outline of the steps:
as §1

The next assay concerns the target T5, UCHL5 (UniProt Q9Y5K5).
T5 sequence (whole entry): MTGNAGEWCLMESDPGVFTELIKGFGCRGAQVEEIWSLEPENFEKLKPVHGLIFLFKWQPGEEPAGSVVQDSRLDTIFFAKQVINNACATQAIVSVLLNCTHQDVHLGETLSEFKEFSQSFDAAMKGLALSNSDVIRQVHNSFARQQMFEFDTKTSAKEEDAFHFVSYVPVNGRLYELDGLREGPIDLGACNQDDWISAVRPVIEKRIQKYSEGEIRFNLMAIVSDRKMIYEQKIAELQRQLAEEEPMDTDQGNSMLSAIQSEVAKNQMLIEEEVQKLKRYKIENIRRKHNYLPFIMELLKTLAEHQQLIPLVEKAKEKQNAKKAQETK
Put shortly:
as §1

The target of the next assay is USP10 (UniProt Q14694). Put shortly:
as §1

The next assay concerns the target T6, USP15 (UniProt Q9Y4E8).
T6 sequence (whole entry): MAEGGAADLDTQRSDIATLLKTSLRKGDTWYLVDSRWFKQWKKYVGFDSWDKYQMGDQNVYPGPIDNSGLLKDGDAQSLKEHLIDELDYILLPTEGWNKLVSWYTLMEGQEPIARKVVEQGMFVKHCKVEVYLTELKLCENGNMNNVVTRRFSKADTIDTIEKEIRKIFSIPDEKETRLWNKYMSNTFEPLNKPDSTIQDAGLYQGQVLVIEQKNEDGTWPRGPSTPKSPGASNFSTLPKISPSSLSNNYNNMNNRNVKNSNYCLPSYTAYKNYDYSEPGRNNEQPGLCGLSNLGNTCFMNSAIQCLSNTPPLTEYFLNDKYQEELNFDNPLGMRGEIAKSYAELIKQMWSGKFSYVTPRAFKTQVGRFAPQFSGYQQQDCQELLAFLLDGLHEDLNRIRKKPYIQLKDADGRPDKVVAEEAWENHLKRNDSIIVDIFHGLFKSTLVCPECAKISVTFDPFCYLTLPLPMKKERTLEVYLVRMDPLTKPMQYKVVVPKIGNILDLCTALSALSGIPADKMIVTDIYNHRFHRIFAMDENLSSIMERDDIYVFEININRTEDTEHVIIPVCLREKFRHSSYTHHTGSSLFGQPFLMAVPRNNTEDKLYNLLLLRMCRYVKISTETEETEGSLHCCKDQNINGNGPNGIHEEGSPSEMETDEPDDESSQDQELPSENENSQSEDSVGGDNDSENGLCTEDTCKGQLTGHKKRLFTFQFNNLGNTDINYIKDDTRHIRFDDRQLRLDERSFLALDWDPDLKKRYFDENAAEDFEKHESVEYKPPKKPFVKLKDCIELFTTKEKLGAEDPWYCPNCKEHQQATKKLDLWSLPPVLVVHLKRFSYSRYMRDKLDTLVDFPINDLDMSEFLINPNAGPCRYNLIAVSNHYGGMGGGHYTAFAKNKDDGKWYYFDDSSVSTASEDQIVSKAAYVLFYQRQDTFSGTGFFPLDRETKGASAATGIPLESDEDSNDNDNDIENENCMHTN
An outline of the steps:
as §1

Chain of USP10 (Q14694 whole entry): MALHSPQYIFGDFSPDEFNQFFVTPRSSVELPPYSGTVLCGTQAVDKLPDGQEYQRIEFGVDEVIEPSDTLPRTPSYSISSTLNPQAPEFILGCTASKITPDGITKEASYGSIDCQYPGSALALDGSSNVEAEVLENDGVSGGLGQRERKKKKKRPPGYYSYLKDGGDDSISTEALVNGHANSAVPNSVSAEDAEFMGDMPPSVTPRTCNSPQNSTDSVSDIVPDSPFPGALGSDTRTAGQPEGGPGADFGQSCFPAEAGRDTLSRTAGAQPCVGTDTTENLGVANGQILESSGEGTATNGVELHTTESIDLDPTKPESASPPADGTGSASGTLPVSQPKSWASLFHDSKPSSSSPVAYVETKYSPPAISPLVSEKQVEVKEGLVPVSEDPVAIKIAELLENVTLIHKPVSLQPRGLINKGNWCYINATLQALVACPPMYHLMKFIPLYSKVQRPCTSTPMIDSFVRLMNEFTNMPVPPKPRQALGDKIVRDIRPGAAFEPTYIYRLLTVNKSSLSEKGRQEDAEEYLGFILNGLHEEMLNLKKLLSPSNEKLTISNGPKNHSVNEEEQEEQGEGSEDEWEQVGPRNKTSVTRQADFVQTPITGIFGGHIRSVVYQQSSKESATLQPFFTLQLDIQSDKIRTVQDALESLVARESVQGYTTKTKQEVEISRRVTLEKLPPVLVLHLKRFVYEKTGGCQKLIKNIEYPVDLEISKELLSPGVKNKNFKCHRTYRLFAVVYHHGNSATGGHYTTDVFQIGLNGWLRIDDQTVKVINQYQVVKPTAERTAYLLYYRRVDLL
Chain of UCHL1 (P09936 whole entry, looked up): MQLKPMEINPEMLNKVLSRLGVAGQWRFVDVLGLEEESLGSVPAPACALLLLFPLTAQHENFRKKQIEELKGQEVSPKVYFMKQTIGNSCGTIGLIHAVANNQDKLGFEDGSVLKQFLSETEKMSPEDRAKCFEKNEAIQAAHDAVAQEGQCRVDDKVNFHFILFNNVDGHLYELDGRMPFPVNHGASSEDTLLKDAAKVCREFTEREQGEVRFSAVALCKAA

As to `N#Cc1cnn(-c2ccccc2)c1NC(=O)CCl`, the “log2 ratio of Biotin-Ahx-Ub-VS probe labelling” value is -0.394 with OTUD6B; -1.83 (active) in the assay with OTUD7B; -0.0739 with PRPF8; -0.397 with PSMD7; -1.35 (active) in the assay with UCHL1; 0.168 in the assay with UCHL3. Further, the “log2 ratio of Biotin-Ahx-Ub-VS probe labelling” value with UCHL5 was -0.235; in the assay with USP10, -0.0214; with USP15 it was -0.516.
